# From PubChem BioAssay (EPA / NIEHS)
# Results filed as inconclusive are left out. Activity calls are given as the source filed them. How the source made its calls: active means hit-call score of the fitted dose curve at least 0.9, where 1 is the maximum; inconclusive means response in the unintended direction; inactive means score below 0.9.
# Molecular target: Retinoic acid receptor RXR-alpha (Homo sapiens) (UniProt P19793)
# Test: ATG_RXRa_TRANS: Attagene TRANS-FACTORIAL HepG2 Assay for human Retinoid X Receptor alpha (RXRa) (AID 2283012)
# Experimental: ATG_TRANS is a cell-based, multiplexed-readout assay that uses HepG2, a human liver cell line, with measurements taken at 24 hours after chemical dosing in a 24-well plate.ATG_RXRa_TRANS is one of 30 assay component(s) measured or calculated from the ATG_TRANS assay. It is designed to make measurements of mRNA induction, a form of inducible reporter, as detected with fluorescence intensity signals by Reverse transcription polymerase chain reaction (RT-PCR) and Capillary electrophoresis technology.Data from the assay component ATG_RXRa_TRANS was analyzed into 1 assay endpoint. This assay endpoint, ATG_RXRa_TRANS, was analyzed in the positive analysis fitting direction relative to DMSO as the negative control and baseline of activity. Using a type of inducible reporter, measures of mRNA for gain-of-signal activity can be used to understand the reporter gene at the transcription factor-level as they relate to the gene RXRA. Furthermore, this assay endpoint can be referred to as a primary readout, because this assay has produced multiple assay endpoints where this one serves a reporter gene function. To generalize the intended target to other relatable targets, this assay endpoint is annotated to the nuclear receptor intended target family, where the subfamily is non-steroidal.
# Human liver HepG2 cells are transiently transfected with multiple reporter transcription units (MRTUs) in 6-well plates using FuGene 6 reagent (Roche; 3 ml FuGene/1 mg DNA). The MRTU constructs are regulated by a cis-regulating element (promoter). […] A major difference between the CIS and TRANS system is that in CIS activities of endogenous TFs are measured, whereas the TRANS assay evaluates changes in activities of exogenous, chimeric NR-Gal4 proteins. […] At the end of 24 hour incubation, total RNA was isolated using TriZol reagent (Invitrogen). The isolated RNA is then reverse-transcribed using oligo(dT) primer and Mo-MLV reverse transcriptase (Invitrogen) with DNAse I (Ambion) treatment for 30 min. The one-tenth of the produced cDNA was amplified by PCR using Taq DNA polymerase (Invitrogen) and two reporter sequence-specific primers. The PCR products were fluorescently labeled by primer extension with 6-arboxyfluorescein (6-FAM) 5'-labeled reporter sequence-specific primer (2 min at 95 C, 20 s at 68 C and 10 min at 72 C) and these products were digested with 5U of HpaI (New England Biolabs) for 2h at 37 C. The fragments were purified using Qiaquick PCR columns (Qiagen), analyzed on an ABI 3130xL genetic analyzer (Applied Biosystems) with peak positions identified by using a set of X-rhodamine (ROX)-labeled MapMarker1000 molecular weight standards (BioVentures). The raw capillary electrophoresis data was processed using Attagraph software (Attagene).
# Chain of Retinoic acid receptor RXR-alpha (Homo sapiens) (P19793 whole entry, looked up): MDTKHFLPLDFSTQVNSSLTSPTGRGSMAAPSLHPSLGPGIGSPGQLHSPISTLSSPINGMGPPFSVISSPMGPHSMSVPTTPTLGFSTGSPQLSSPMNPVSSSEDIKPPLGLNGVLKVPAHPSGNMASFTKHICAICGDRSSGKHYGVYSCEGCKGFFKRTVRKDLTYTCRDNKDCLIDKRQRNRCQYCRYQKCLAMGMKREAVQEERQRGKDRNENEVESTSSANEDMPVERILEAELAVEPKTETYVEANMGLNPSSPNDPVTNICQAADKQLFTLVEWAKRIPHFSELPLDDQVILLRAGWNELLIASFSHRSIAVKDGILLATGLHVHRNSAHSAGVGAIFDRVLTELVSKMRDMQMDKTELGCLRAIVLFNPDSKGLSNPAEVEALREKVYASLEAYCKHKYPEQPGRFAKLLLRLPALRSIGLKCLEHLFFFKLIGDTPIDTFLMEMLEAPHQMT
Compound,outcome,AC50
Cc1ccc(O)cn1,inactive,
CCc1cccc(C)c1N(C(=O)C(=O)O)C(C)COC (stereo not given),inactive,
O=S(=O)(O)CCC(F)(F)C(F)(F)C(F)(F)C(F)(F)C(F)(F)C(F)(F)C(F)(F)C(F)(F)F,inactive,
C[C@]12CC[C@H]3C(=CCc4cc(O)ccc43)[C@@H]1CCC2=O,inactive,
CCCC(=O)OCC(COC(=O)CCC)OC(=O)CCC,inactive,
c1ccc(C[P+](c2ccccc2)(c2ccccc2)c2ccccc2)cc1,inactive,
C[Si](C)O[Si](C)C,inactive,
FC(F)(F)C(F)(F)C(F)(F)CC1CO1 (stereo not given),inactive,
CCN=C1C=CC(=C(c2ccc(N(CC)CC)cc2)c2ccc(N(CC)CC)cc2)c2ccccc21,inactive,
OCC(O)CC(F)(F)C(F)(F)C(F)(F)C(F)(F)F (stereo not given),inactive,
CN1CN(C)CN(C)C1,inactive,
OCCCCl,inactive,
OC(O)C(F)(F)C(F)(F)F,inactive,
CCN(CC)c1ccc(N=Nc2ccccc2)cc1,inactive,
CO[Si](CCCOCC1CO1)(OC)OC (stereo not given),inactive,
N#Cc1ccccc1O,inactive,
O=S(=O)(O)c1ccc(Cl)cc1,inactive,
CC(=O)C=O,inactive,
O=S(=O)(OCC(F)(F)F)C(F)(F)C(F)(F)C(F)(F)C(F)(F)F,inactive,
O=C(O)C(F)(F)OC(F)(F)C(F)(F)OC(F)(F)C(F)(F)OC(F)(F)F,inactive,

Compound,outcome,AC50
CO[Si](C)(CCC(F)(F)C(F)(F)C(F)(F)C(F)(F)C(F)(F)C(F)(F)F)OC,inactive,
NS(=O)(=O)C(F)(F)C(F)(F)C(F)(F)C(F)(F)C(F)(F)C(F)(F)F,inactive,
NCC(F)(F)C(F)(F)C(F)(F)C(F)(F)C(F)(F)C(F)(F)F,inactive,
COC(F)(C(F)F)C(F)(F)F (stereo not given),inactive,
CSc1ccc(O)cc1C,inactive,
Cc1cc(O)c(C(C)(C)C)cc1C(C)(C)C,,7.4 µM (active)
O=C(O)C(F)(F)C(F)(F)C(F)(F)C(=O)O,inactive,
CC(C)(C)c1cc(CCC(=O)NCCCCCCNC(=O)CCc2cc(C(C)(C)C)c(O)c(C(C)(C)C)c2)cc(C(C)(C)C)c1O,inactive,
CCCCCCCCCCCC(=O)Cl,inactive,
OCC(F)(F)C(F)(F)C(F)(F)CO,inactive,
CCOC(OCC)OCC,inactive,
CCCCCCCCCCCCCC[P+](CCCC)(CCCC)CCCC,inactive,
CC(O)C#CC(C)O (stereo not given),inactive,
FC(F)(F)C(F)(F)C(F)(F)C(F)(F)C(F)(F)C(F)(F)C(F)(F)CCI,inactive,
CCOC(C=C(C)CCC=C(C)C)OCC,inactive,
Brc1ccccn1,inactive,
CC1=CCC(=O)O1,inactive,
C=CC(=O)OCCC(F)(F)C(F)(F)C(F)(F)C(F)(F)F,inactive,
CCC/C=C/CO,inactive,
C=CC(=O)OCC(F)(F)C(F)(F)C(F)(F)COC(=O)C=C,inactive,
